Screens: PubChem, National Center for Advancing Translational Sciences (NCATS)
This is a sample that favours compounds with a hit; in the whole collection about 7.9% have one here.
HCMV inh: blocks human cytomegalovirus replication; HFF cells, HCMV-luciferase reporter, 72 h; stronger effect = lower value; AID 1259415; actives 4.5% (n = 410,000); activity change, negative = inhibition, % at 57.5 µM; in the data active = activity change below about -60%; inconclusive = no clear call, values can overlap the other calls; inactive = above about -39%
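Steps: HFFs plated, 16 h 37C; compounds added; HCMV-luciferase added to MOI 1 PFU/cell; 72 h 37C; OneGlo reagent, 5 min room temperature; luminescence read, normalized to controls.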
Lassa entry inh: blocks Lassa virus binding to or entry into cells; Lassa virus pseudotype entry inhibition, cell reporter; Potency, µM (highest dose often 37.9 µM), inactives show top-dose activity change, negative = inhibition, most hits filed as inhibitors; actives 1.2% (n = 300,000); calls by dose curve; tested in HEK293 cells; note: potency is the fitted concentration of half-maximal effect; nearly all actives have a fitted effect of over 50% in size
HCV inhibitor: inhibitors of hepatitis C virus infection | Huh7.5.1 HCVcc-Cre infection, luciferase reporter, 44 h | Potency, µM (titrated, usually from 41.8 µM), for inactives: at the top dose activity change, negative = inhibition, most hits filed as inhibitors | actives 3.4% (n = 340,000); active = well fitted inhibition curve with a large enough effect; inconclusive = small, poorly fitted or top-dose-only effect, or another doubt; inactive = no such curve, though single readings can be large or run the other way; note: potency is the fitted concentration of half-maximal effect
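Cells seeded at 1,000/well and cultured 4 h, then compounds added followed by HCVcc-Cre virus (~0.5 moi). After 44 h further culture, luciferase substrate was added, plates held 15 min at room temperature, and luminescence read for 15 sec.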
MARV entry inh: blocks Marburg virus binding to or entry into cells; Potency, µM (top dose mostly 37.8 µM), inactives show top-dose activity change, negative = inhibition, hits mostly inhibitors; Marburg virus pseudotyped entry inhibition, cell reporter; actives 1.8% (n = 300,000); calls by dose curve; tested in HEK293 cells; note: potency is the fitted concentration of half-maximal effect
FMDV antiviral: antivirals against foot and mouth disease virus | FMDV antiviral cell-based qHTS | Potency, µM (doses to about 57.9 µM), for the others: top-dose activity change, negative = inhibition, usual class: inhibitors | actives 1.2% (n = 410,000); calls by dose curve; tested in HEK293T cells; note: read-out not given here; potency is the fitted concentration of half-maximal effect; nearly all actives have a fitted effect of over 45% in size
An asterisk follows results filed as active; ? = inconclusive; . = not tested or not shown; ! = a repeat was not active; [ ] = another dose, or the depositor's remark. % is set by controls: 0 for no effect and ±100 for the full control effect.

SMILES | HCMV inh | Lassa entry inh | HCV inhibitor | MARV entry inh | FMDV antiviral
Fc1ccc(-c2ncn(C3CCNCC3)c2-c2ccnc(Oc3ccccc3)n2)cc1 | . | 6.28µM* | . | . | .
COC(=O)[C@H](CO)N1C(=O)[C@@H]2[C@@H](C1=O)[C@H]1C=C[C@@H]2C1 | . | 3.9%[46.1 µM] | . | . | .
Cc1cc(NC(=O)CN(c2cccc(C)c2C)S(=O)(=O)c2ccccc2)ccc1Br | -68.3* | ? | . | ? | ?
Cc1cc(C)cc(NC(=O)Nc2cc(S(=O)(=O)N(C)C)ccc2C)c1 | -3.6 | 12.6µM* | ? | ? | -23.3%
O=C(CC1Nc2c3ccccc3nc(=S)n2C1=O)NC1CCCCC1 (centres undefined) | -63.9* | . | . | . | .
CCC1=Nc2cc(C(=O)NC3CCCC3)ccc2Sc2ccc(Cl)cc21 | -70.5* | ? | . | ? | -22.9%
O=C(c1ccc(S(=O)(=O)Cc2ccccc2F)c([N+](=O)[O-])c1)N1CCCCCC1 | ? | -8.8% | ? | ? | ?
Cc1ccc(C(=O)c2oc3ccccc3c2NC(=O)COc2ccccc2C)cc1 | 10.7 | -5.9%[46.1 µM] | . | 0.8%[46.1 µM] | -14.5%
COc1ccc(Nc2cc(C(=O)NCCCN(C)C3CCCCC3)c3ccccc3n2)cc1 | -106.8* | ? | . | 10µM* | 0.0%
Cc1cccc(N2CCN(C(=O)c3cccc(-n4c(C)nc5cccnc54)c3)CC2)c1C | ? | -12.6%[46.1 µM] | . | . | ?
COc1ccccc1OCC(=O)N(Cc1nc(-c2ccccc2)no1)C(C)C | -5.3 | 7.94µM* | 3.16µM* | ? | -2.1%
COc1cc(C2C(C#N)=C(N)N(Nc3ccccc3)C3=C2C(=O)CC(C)(C)C3)ccc1OCc1cccc(F)c1 (centres undefined) | 44.2 | ? | ? | 1.78µM* | -27.1%
CC(NCc1ccc(OCc2ccc(Cl)cc2)cc1)C(O)c1ccccc1 (centres undefined) | -28.1 | ? | 10µM* | 12.6µM* | -24.9%
CC(=O)N1CCCc2cc(S(=O)(=O)N3CCCC(C(=O)N4CCN(c5cc(C)ccc5C)CC4)C3)ccc21 (centres undefined) | -77.6*! | 5.62µM* | 10µM* | ? | 28.2µM*
CCN(CC)S(=O)(=O)c1ccc(-c2nnc(SCC(=O)N3c4ccccc4CC3C)o2)cc1 (centres undefined) | -12.9 | ? | -21.7% | -14.1% | 0.0%
O=C(c1ccc(S(=O)(=O)c2ccccc2Cl)c([N+](=O)[O-])c1)N1CCCCCC1 | -65.0* | -24.9% | ? | ? | ?
COC(=O)c1cc(OC)c(OC)cc1NC(=O)c1csc(C)c1 | -67.3* | -13.6%[46.1 µM] | -12.9% | -14.5%[46.1 µM] | -19.0%
CCOc1ccc(C(=O)Nc2c(C)nc(Nc3ccccc3)nc2Nc2ccccc2)cc1OCC | ? | -23.0%[46.1 µM] | . | ? | -17.3%
COc1ccccc1N1CCN(c2ccnc3cc(Cl)ccc23)CC1 | -63.3* | ? | ? | ? | -11.4%
COc1ccc(C2CC(=O)N(CC(=O)Nc3cccc(C)c3C)c3ccccc3S2)cc1OC (centres undefined) | -4.9 | . | . | ? | ?
O=C(c1ccccc1Nc1ccc(SC(F)F)cc1)N1CCCCCC1 | -101.2* | ? | ? | -5.1% | -22.1%
CCN1C(N(C)CCc2cccs2)=N[C@@H](c2ccccc2)C(C(=O)OC)=C1C | -25.5 | . | -4.2% | . | -20.7%
O=C1NC[C@@H](Cc2cccc3ccccc23)N(CC2CCCCC2)C1=O | -4.4 | . | -8.9% | . | 9.1%
CC(Sc1nc(C(C)(C)C)cc(-c2ccccc2)c1C#N)C(=O)Nc1ccccc1 (centres undefined) | -63.5* | -12.9% | -24.6% | ? | -34.1%
Cc1ccccc1-n1nnnc1SCC(C)C | -35.9 | 13.0% | ? | 8.2%[46.1 µM] | 1.0%
SMILES | HCMV inh | Lassa entry inh | HCV inhibitor | MARV entry inh | FMDV antiviral
Cc1nc(C)c(C(=O)NCCC(c2ccccc2)c2ccccc2)o1 | ? | ? | 10µM* | -8.1%[46.1 µM] | ?
O=C(NCCCN1CCCCC1)c1ccc2c(=O)n(CCc3ccccc3)c(=O)[nH]c2c1 | -2.1 | -27.4% | 6.31µM* | ? | 8.0%
O=[N+]([O-])c1cc(C(F)(F)F)ccc1NCCCCNS(=O)(=O)c1ccc(Cl)cc1 | -73.4* | -12.6% | ? | ? | ?
COC(=O)c1ccccc1NC(=O)CCCS(=O)(=O)c1nc(-c2ccccc2OC)cc(C(F)(F)F)n1 | 11.0 | 5.3%[46.1 µM] | . | -0.7%[46.1 µM] | -15.1%
O=C(NCc1cccs1)C1CCN(C(=O)N2CCOc3ccccc32)CC1 | 17.3 | 6.4%[46.1 µM] | . | . | -8.7%
Cc1ccc(-c2nnn(CC(=O)Nc3ccc(S(=O)(=O)N4CCC(C)CC4)cc3)n2)cc1 | -75.0* | -15.3% | ? | ? | -25.5%
CCOC(=O)N1CCN(S(=O)(=O)c2ccc(C)c([N+](=O)[O-])c2)CC1 | -62.0* | 6.4% | -12.3% | ? | -21.4%
COc1ccc(C(CNC(=O)c2cccc(Br)c2)N2CCCC2)cc1 (centres undefined) | -7.6 | ? | ? | 11.6µM* | -1.3%
Cc1cccc(NC(=O)CSCC(=O)Nc2cccc(S(=O)(=O)N3CCCCCC3)c2)c1 | -33.0 | -17.8%[46.1 µM] | 0.2% | -17.8% | -0.8%
O=S(=O)(Nc1ccc2nc(C(F)(F)F)[nH]c2c1)c1ccccc1 | ? | ? | ? | -27.9% | .
CCN(Cc1ccncc1)Cc1nc(-c2ccc(C(=O)OC)cc2)no1 | -23.6 | -14.2% | -0.3% | ? | -20.5%
COc1cc(C(=O)ONC(=O)c2ccc(OC(F)F)cc2)cc(OC)c1OC | -0.2 | 9.2µM* | -7.9% | ? | -19.0%
CCOC(=O)COc1ccc2c(c1)c(C(C)=O)c(C)n2-c1ccccc1 | -6.6 | ? | 27.8% | 8.4% | -2.2%
Oc1cc2c(cc1O)[C@@H]1c3ccc(O)c(O)c3OC[C@]1(O)C2 | . | . | . | ? | -16.7%
COc1ccc(CNC[C@H]2O[C@@H](n3ccc(=O)[nH]c3=O)[C@H](O)[C@@H]2O)cc1OC | -12.9 | . | 6.31µM* | . | -2.5%
CC(=O)Nc1ccc(N(C(=O)Cn2nnc3ccccc32)C(C(=O)NCc2ccccc2)c2ccc(C)cc2)cc1 (centres undefined) | -17.4 | ? | . | 12.4%[46.1 µM] | -9.5%
CCC(=O)Nc1ccc(C)cc1-c1nc2ccccc2n(CC(=O)c2ccc(C)cc2)c1=O | 12.3 | -18.8%[46.1 µM] | . | -0.3%[46.1 µM] | -21.6%
O=C(CCCN1C(=O)S/C(=C\C=C\c2ccccc2)C1=O)Nc1ccc(O)cc1 | -37.5 | ? | 12.6µM* | ? | -3.2%
O=C(Nc1ccccc1C(=O)Nc1ccc2c(c1)OCO2)c1ccco1 | 2.4 | ? | 12.6µM* | ? | -7.0%
CCN(CC)CCCNC(=O)c1nn2c(C(F)(F)F)cc(-c3ccccc3)nc2c1Cl | 0.4 | . | 3.98µM* | . | -16.2%
Cc1cccc(NC(c2ccccc2C)c2ccc3ccc(C)nc3c2O)n1 (centres undefined) | -39.2 | ? | . | ? | ?
C=CCOc1cccc(CNc2ccc3[nH]c(=O)[nH]c3c2)c1 | -22.1 | ? | 11.2µM* | ? | ?
COc1ccc(C(=O)n2nc(-c3cccnc3)nc2NCc2ccccc2)cc1OC | 13.0 | ? | . | 10.0%[46.1 µM] | -9.4%
CS(=O)(=O)NCCc1csc2nc(-c3ccccc3)nn12 | -37.2 | -13.6%[46.1 µM] | . | . | -9.2%
COc1cc(NC(=O)c2ccc(C)c(Cl)c2)ccc1NC(=O)c1cc2ccccc2o1 | 11.3 | 5.6%[46.1 µM] | . | -8.0%[46.1 µM] | -12.9%
